Compound activity (PubChem)
CtBP-E1A inh: CtBP/E1A binding inhibition; actives 0.49% (n = 340,000); activity change, % (no concentration beside the values); AlphaScreen GST-E1A/His-CtBP binding, 1536-well; stronger effect = lower value; AID 651724; in the data active = activity change below about -65%; inconclusive = mostly about -30% to -63%
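AlphaScreen with 125 nM GST-E1A and 125 nM His-CtBP (5X stocks) in Tris pH 8.0, 300 mM NaCl, BSA, Tween 20, TCEP. Compounds preincubated 2 h at 37 deg C, then glutathione donor/nickel acceptor beads added for 1 h at 37 deg C in dark.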
Six1-Eya2 blk: blocks human Six1 binding to Eya2; AlphaScreen GST-Six1/His-Eya2 binding, biochemical; stronger effect = lower value; actives 0.56% (n = 360,000); activity change, % (concentration not given with the values); in the data active = activity change below about -65%; inconclusive = mostly about -30% to -63%
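AlphaScreen with GST-Six1 and His-Eya2 (5X mix: 250 nM and 500 nM), glutathione donor and nickel acceptor beads; buffer 50 mM Tris pH 8.0, 300 mM NaCl, 1 mM TCEP; 1 h at 37 C in the dark.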
RORg inh: inhibitors of mouse ROR gamma transcriptional activity; actives 5.4% (n = 310,000); Potency, µM (series often up to 53.6 µM), inactives show top-dose activity change, negative = inhibition, usual class: inhibitors; Drosophila S2 Gal4-RORgamma UAS-luciferase reporter, 20 h; note: potency is the fitted concentration of half-maximal effect; nearly all actives have a fitted effect of over 60% in size
Target sequence (P51450 whole entry, looked up, the tested form may be a part): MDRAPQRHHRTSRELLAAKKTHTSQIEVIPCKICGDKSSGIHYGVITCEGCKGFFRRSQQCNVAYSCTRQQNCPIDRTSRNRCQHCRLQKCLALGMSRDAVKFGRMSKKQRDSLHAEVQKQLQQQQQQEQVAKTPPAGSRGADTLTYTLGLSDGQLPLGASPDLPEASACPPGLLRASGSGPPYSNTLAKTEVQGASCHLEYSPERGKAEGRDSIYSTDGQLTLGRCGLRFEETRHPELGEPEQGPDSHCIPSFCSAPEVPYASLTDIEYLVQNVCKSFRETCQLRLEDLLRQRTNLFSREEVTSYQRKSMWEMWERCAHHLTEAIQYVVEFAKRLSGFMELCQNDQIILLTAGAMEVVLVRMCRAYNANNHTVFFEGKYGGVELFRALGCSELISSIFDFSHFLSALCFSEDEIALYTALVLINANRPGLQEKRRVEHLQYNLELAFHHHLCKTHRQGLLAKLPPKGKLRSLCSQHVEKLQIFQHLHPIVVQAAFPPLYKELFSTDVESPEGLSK
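Schneider cells (Drosophila), stable Gal4 DBD–ROR gamma + UAS-luc; 1 hr cmpd preincubation; Cu2+ induction 700 uM final; 20 hr ambient; luminescence.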
VP16 counter: inhibits Gal4-VP16 luciferase reporter, ROR gamma counter-screen. Drosophila S2 Gal4-VP16 UAS-luciferase, luminescence, 20 h. Potency, µM (doses to about 53.6 µM), for the others: top-dose activity, negative = inhibition, most hits filed as inhibitors. actives 3.5% (n = 310,000). AID 2546;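 note: Gal4-VP16 expression switched on by copper sulfate through the metallothionein promoter; potency is the fitted concentration of half-maximal effect; nearly all actives have a fitted effect of over 50% in size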
PKM2 act: activators of human pyruvate kinase M2 | Potency, µM (top dose mostly 57.5 µM), for inactives: at the highest dose activation, hits mostly activators | P14618 | purified PKM2, Kinase-Glo ATP luminescence, activation; response scale: 0% is enzyme alone, no compound | actives 0.34% (n = 260,000); note: potency is the fitted concentration of half-maximal effect; nearly all actives have a fitted effect of over 55% in size
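Purified hPK-M2 (>95%) run at intermediate activity with 0.1 mM ADP and 0.5 mM PEP in 50 mM imidazole pH 7.2, KCl, MgCl2; 1 h room temperature. ATP formed read by Kinase-Glo luminescence; normalized to uninhibited and no-enzyme controls.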
* hit, by the source's call; ? = inconclusive; nt = no result shown; [ ] = remark or other dose. Shown are actives, neighbours in structure and some others; about 5.6% of the full set was active somewhere. Unless noted, calls come from the whole dose curve; as a rule, active = well fitted curve in the direction sought with a large enough effect; inconclusive = small, poorly fitted or top-dose-only effect, or another doubt; inactive = no such curve, though single readings can be large; an effect the other way counts as inactive or inconclusive. % is set by controls: 0 for no effect and ±100 for the full control effect.

SMILES	CtBP-E1A inh	Six1-Eya2 blk	RORg inh	VP16 counter	PKM2 act
CN1C(=O)/C(=N\OC(=O)c2cccc3ccccc23)c2ccccc21	8.4	-0.9	?	11.2µM*	2.9%
C=CCn1c(-c2ccoc2)n[nH]c1=S	-10.4	1.9	11.2µM*	17.8µM*	-0.1%
NS(=O)(=O)c1cccc(NC(=S)NC(=O)C23CC4CC(CC(C4)C2)C3)c1	-7.1	-9.3	11.7%	6.2%	-4.0%
O=C1c2nccnc2C(=O)N1c1ccc(F)cc1	-3.2	8.3	-17.6%	-17.2%	2.8%
COCCCNC(=S)NNC(=O)c1ccccn1	-87.1*	-92.7*	14.1µM*	0.1%	-1.8%
COc1ccccc1-n1cnnc1SCC(=O)N1CCN(S(=O)(=O)c2ccccc2)CC1	5.3	-1.5	14.4%	-0.6%	15.8µM*
COc1ccc(N2C(=O)/C(=C\c3ccco3)N=C2SCC(=O)NC(C)C)cc1Cl	5.1	1.9	?	?	12.5%
C/C(=N\NC(=O)c1ccc(Cl)c(Cl)c1)c1ccccn1	?	?	0.0891µM*	0.0028µM*	nt
Cc1ccc(OCC(=O)N2N=C(c3ccncc3)CC2(O)C(F)(F)F)cc1C (stereo not drawn)	nt	-3.4	3.98µM*	-15.1%	0.8%
CC(C)(C)OC(=O)C[C@H]1C/C=C\C[C@H](CC(=O)N[C@H](CO)Cc2ccccc2)C(=O)N2CCC[C@@H]2COC1=O	8.0	8.2	nt	nt	nt
CCOc1cc(/C=C/C(=O)N(CC)CC(=O)NCc2cccs2)cc(Cl)c1OC	1.5	-7.8	nt	nt	nt
Fc1ccc(-c2n[nH]c(=S)n2-c2ccc3c(c2)OCCO3)cc1	nt	-5.0	12.6µM*	-25.4%	-4.0%
CCOc1ccccc1CNc1ncnc2ccc(-c3c(C)noc3C)cc12	nt	nt	39.8µM*	?	nt
CCN1C/C(=C/c2cccs2)c2nc3ccccc3c(C(=O)O)c2C1	-1.0	-0.1	1.6%	1.5%	-3.4%
COc1ccccc1C(=O)Nc1ccc2c(c1)nc1n2CCN(C2CCCCC2)C1	-9.8	-6.7	-14.3%	-14.6%	4.1%
Cc1ccc(S(=O)(=O)N2CCOCC2)cc1C(=O)Nc1nc(-c2ccccn2)cs1	3.4	-84.6*	nt	nt	nt
CCN(CC)S(=O)(=O)c1ccc(NC2=NS(=O)(=O)c3ccccc32)cc1	17.6	3.3	6.5%	-0.9%	-5.1%
CC(C)Cn1c(=S)[nH]c2ccccc2c1=O	3.5	4.2	1.12µM*	4.47µM*	-7.2%
Cc1ccc(OCc2n[nH]c(=S)n2-c2ccccc2)cc1C	4.6	3.0	2µM*	?	-2.1%
CCn1c(SCC#N)nc2c(c1=O)C1(CCCC1)Cc1ccccc1-2	-2.2	-3.4	-22.2%	0.3%	-0.5%
CCn1nnnc1NC(=O)c1cc(Cl)c(OC)c(Cl)c1	-0.1	-3.1	?	-6.3%	1.3%
CCOC(=O)Cc1nnc(NC(=O)c2ccccc2OCC)s1	-1.4	-2.5	42.7%	-2.6%	-0.3%
O=C(Nc1nnc(C2CC2)s1)C1Cc2ccccc2CN1S(=O)(=O)c1cccs1 (stereo not drawn)	?	?	1.41µM*	?	0.3%
O=C(NC(=S)Nc1cc(Cl)ccc1Cl)c1ccco1	0.6	7.7	nt	nt	nt
COc1ccc(S(=O)(=O)N2CCc3cc(OC)c(OC)cc3C2)cc1	-18.9	-9.5	2.0%	-0.2%	7.94µM*
SMILES	CtBP-E1A inh	Six1-Eya2 blk	RORg inh	VP16 counter	PKM2 act
Cc1oc(-c2ccccc2Cl)nc1CSCC(=O)NC1CC1	2.4	0.2	-3.8%	-3.3%	2.9%
CC(=O)c1ccc(-c2ccc(-c3cc(=O)oc4c(C(C)C)ccc(C)c34)cc2)cc1	-1.0	2.5	?	11.2µM*	nt
O=C1CC(N2CCN(c3ccc(O)cc3)CC2)C(=O)N1c1ccc2c(c1)OCO2 (stereo not drawn)	1.6	-3.1	-0.3%	5.4%[10 µM]	23.1%
CC1=C(C(=O)OCc2ccccc2)C(c2ccc3ccccc3c2)NC(=O)N1CCCC(=O)O (stereo not drawn)	0.2	1.5	11.2µM*	-4.4%	-0.8%
CCOc1ccccc1OCCC(=O)NNC(=O)Cn1nc(C)cc1C	3.9	-5.9	nt	nt	nt
COc1cc(C(=O)NC(=S)NC(C)C)cc(OC)c1OC	-14.2	-7.3	7.94µM*	?	-7.0%
COCCCNc1nc(=S)[nH]c2cc(OC)c(OC)cc12	-95.0*	-90.2*	?	3.4%	-1.8%
Cc1cccc(NC(=S)NC(=O)c2ccc(-c3ccccc3)cc2)n1	-4.4	-6.1	3.98µM*	?	-2.7%
COc1ccc(NC2CCCN(C(=O)c3ccc4nc(C)c(C)nc4c3)C2)cc1OC (stereo not drawn)	-3.5	0.3	-0.9%	1.7%	nt
Cc1onc(-c2c(F)cccc2Cl)c1C(=O)Nc1nc2ccccc2[nH]1	-12.4	-0.5	2.82µM*	?	-4.1%
COC(=O)c1ccc(NC(=O)CSc2nc(=O)n3cccc(C)c3n2)cc1	-17.0	?	nt	nt	nt
CN=c1scc(-c2ccc(F)cc2)n1/N=C/c1ccc(O)c(O)c1	-26.7	?	0.112µM*	0.794µM*	-14.0%
O=C(O)c1cccc(NC(=S)N/N=C/c2ccccn2)c1	nt	-76.0*	4.47µM*	?	-1.0%
CCCCCN(C(=O)CCC(=O)OCc1cccc(Br)c1)c1c(N)n(CCCC)c(=O)[nH]c1=O	10.2	0.7	nt	nt	nt
C=CCC(Nc1ccco1)c1ccccc1 (stereo not drawn)	6.7	-6.4	4.0%	17.8µM*	-14.5%
COc1cccc(CN2CC(C(=O)NC3CCCCCC3)CCC2=O)c1 (stereo not drawn)	-3.1	5.9	5.9%	3.5%	nt
C#CCOCCOCCOCCNc1nc(N2CCN(C(=O)[C@H](Cc3cc4ccccc4[nH]3)n3cc([C@@H](N)CC(C)C)nn3)CC2)nc(N2CCN(C(=O)[C@H](Cc3cc4ccccc4[nH]3)n3cc([C@@H](N)CC(C)C)nn3)CC2)n1	-25.9	-18.8	?	15.8µM*	6.4%
CN(C)c1ccc(C(=O)Nc2nnc(-c3ccc(Cl)cc3)o2)cc1	-3.9	-9.3	0.501µM*	0.501µM*	-20.9%
Cc1cccc(-c2nnc(SCc3ccccc3)o2)c1	26.9	34.4	14.1µM*	-28.5%	1.7%
COc1cccc(-c2nnc(NC(=O)c3ccc(S(=O)(=O)N4CCOCC4)cc3)o2)c1	-13.6	-10.0	0.501µM*	0.891µM*	-5.2%
CC(C)(C)c1cc(CCC(=O)N2CCC2)cc(C(C)(C)C)c1O	8.6	11.9	12.6µM*	-97.4%	5.1%
Cc1ccc(OCC(=O)Nc2ccc([N+](=O)[O-])cc2)cc1	5.8	2.5	1.2%	-12.5%	7.7%
CN(CC(=O)Nc1ccccc1C(F)(F)F)C(=O)Cc1ccc(S(=O)(=O)N2CCOCC2)s1	10.9	1.4	nt	nt	nt
CCOc1ccc(N(C(=O)c2ccccc2Cl)C2=NC(C)(C)CS2)cc1	3.2	3.0	3.16µM*	-16.4%	6.3%
COC(=O)[C@H](CC(C)C)NC(=O)c1cc2c(cn1)[nH]c1ccccc12	0.0	-10.0	-0.2%	-3.5%	nt
O=C(O)C/C(=C\c1cccc(NC(=O)c2ccccc2Cl)c1)c1nc2ccccc2s1	5.0	-0.2	-37.1%	5.7%	1.4%
